This is a sample that favours compounds with a hit; in the whole collection about 3.6% have one here.
Epigenetic reg = regulators of epigenetic silencing causing reporter derepression in mouse cells | AID 1865 | hit rate 0.2% among 280,000 | murine LDR cells, GFP reporter derepression, 30 h | Potency, µM (highest dose often 53.9 µM), usual class: activators; also: nearly all actives have a fitted effect of over 60% in size
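Murine LDR cells bearing a silenced CMV-driven GFP reporter were exposed to compound for 30 h at 37 C. After PBS washes, GFP-positive cells (20-120 um objects) counted by laser-scanning microplate cytometry.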
JMJD2E inh = blocks human JMJD2E demethylase activity. B2RXH2. JMJD2E catalytic domain, FDH-coupled NADH fluorescence (FDH is formaldehyde dehydrogenase). Potency, µM (titrated, usually from 57.1 µM), hits mostly inhibitors. hit rate 1.6% among 230,000; active = well fitted inhibition curve with a large enough effect, not every such curve was filed as active; inconclusive = small, poorly fitted or top-dose-only effect, or another doubt; inactive = no such curve, though single readings can be large or run the other way; also: nearly all actives have a fitted effect of over 50% in size
GCN5L2 inh = blocks human GCN5L2 histone acetyltransferase; Q92830; GCN5L2 HAT assay, ThioGlo1 CoA-SH fluorescence; Potency, µM (top dose mostly 58.9 µM), actives largely listed as inhibitors; hit rate 0.21% among 390,000
Target sequence (Q92830 whole entry, looked up): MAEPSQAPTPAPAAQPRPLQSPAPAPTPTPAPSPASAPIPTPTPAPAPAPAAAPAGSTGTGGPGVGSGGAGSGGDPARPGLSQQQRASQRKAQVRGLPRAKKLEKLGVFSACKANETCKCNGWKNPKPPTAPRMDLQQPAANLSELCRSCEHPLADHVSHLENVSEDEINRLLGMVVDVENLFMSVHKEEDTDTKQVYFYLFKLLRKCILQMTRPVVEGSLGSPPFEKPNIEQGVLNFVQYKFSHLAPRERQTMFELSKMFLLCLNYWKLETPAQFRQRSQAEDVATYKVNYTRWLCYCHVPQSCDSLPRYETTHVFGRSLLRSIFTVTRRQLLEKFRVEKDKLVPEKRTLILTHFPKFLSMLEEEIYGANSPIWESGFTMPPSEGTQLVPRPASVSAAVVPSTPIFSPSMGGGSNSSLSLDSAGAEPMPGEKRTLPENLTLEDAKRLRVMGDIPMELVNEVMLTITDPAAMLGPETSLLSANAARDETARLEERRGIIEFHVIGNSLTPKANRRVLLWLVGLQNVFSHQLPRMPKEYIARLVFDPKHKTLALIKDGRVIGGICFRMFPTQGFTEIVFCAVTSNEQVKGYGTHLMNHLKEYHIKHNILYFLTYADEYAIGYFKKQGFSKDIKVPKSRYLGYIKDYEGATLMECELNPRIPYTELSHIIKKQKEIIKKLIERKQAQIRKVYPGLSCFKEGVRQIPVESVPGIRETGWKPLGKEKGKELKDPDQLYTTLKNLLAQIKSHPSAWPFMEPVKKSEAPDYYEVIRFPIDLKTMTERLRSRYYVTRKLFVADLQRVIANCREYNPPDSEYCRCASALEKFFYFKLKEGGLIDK
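Free CoA generated was detected with ThioGlo1 (50uM) fluorescence at Ex340nm/Em540nm, read immediately and after 20 min at room temperature. Enzyme, 20 nM in HEPES pH 7.5 buffer, saw compounds 15 min before adding 75uM H3(1-25) peptide and 70uM acetyl-CoA.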
IMPase Li inh = IMPase inhibition in cells with lithium potentiation; Potency, µM (series often up to 59.4 µM), hits mostly inhibitors; AID 1457; CHO-M1 cells, IP1 TR-FRET (IP-One), carbachol + lithium; hit rate 0.35% among 210,000;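 also: IP1 builds up when IMPase is blocked and the TR-FRET signal falls; nearly all actives have a fitted effect of over 50% in size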
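CHO-M1, 2000 cells/well, 16–30 h culture; cpd + low Li+, 30 min 37C; lysis with d2-IP1/Eu-anti-IP1 Ab, 10 min RT; TR-FRET 665/620 ratio and 620 channel; AC50 via Hill.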
Sfp PPTase inh = inhibitors of Bacillus subtilis Sfp phosphopantetheinyl transferase; Potency, µM, usual class: inhibitors; hit rate 3.5% among 310,000; Biochemical Sfp PPTase activity, qHTS; Q9F4F7;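 also: the enzyme is Sfp with the accession as filed and its product quenches rhodamine fluorescence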
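Step 1, compound plus 15 nM Sfp-PPTase, 15 min, room temperature. Step 2, add rhodamine-CoA (5 uM) and BHQ-2-YbbR (12.5 uM). Step 3, read 525/598 nm fluorescence at 0 and 30 min.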
NPSR antagonist = neuropeptide S receptor (human) antagonism, cAMP. Q6W5P4. CHO-NPSR cells, cAMP TR-FRET, antagonist mode. hit rate 1% among 220,000. AID 1461. Potency, µM (doses to about 38.3 µM), most hits filed as inhibitors; also: nearly all actives have a fitted effect of over 50% in size
Each line names hits and unclear results; the compound was inactive in the other large screens; ! = a repeat was not active. Unless noted, calls follow the shape of the dose curve; as a rule, active = well fitted curve in the direction sought with a large enough effect; inconclusive = small, poorly fitted or top-dose-only effect, or another doubt; inactive = no such curve, though single readings can be large; an effect the other way counts as inactive or inconclusive.

COc1ccc(C(Nc2ccccn2)c2oc(CO)cc(=O)c2O)cc1 (stereo unspecified)	JMJD2E inh inconclusive, Sfp PPTase inh inconclusive
CCOCCCNC1=C(Cl)C(=O)c2ccccc2C1=O	JMJD2E inh inconclusive, Sfp PPTase inh 44.7µM, NPSR antagonist inconclusive (no result: IMPase Li inh)
O=C(Nc1ccccc1)c1ccc(-c2ccc([N+](=O)[O-])cc2)o1	Sfp PPTase inh 50µM (no result: Epigenetic reg, JMJD2E inh, IMPase Li inh, NPSR antagonist)
CN(NS(C)(=O)=O)c1ncc(C(F)(F)F)cc1Cl	Sfp PPTase inh 79.4µM
Nc1ccn([C@H]2O[C@@H](COP(=O)(O)O)[C@@H](O)[C@H]2O)c(=O)n1	none (no result: Epigenetic reg, JMJD2E inh, GCN5L2 inh, Sfp PPTase inh, NPSR antagonist)
O=C(CSc1ncc(CO)n1Cc1ccccc1)Nc1ccc(C(F)(F)F)cc1	none (no result: JMJD2E inh, IMPase Li inh, Sfp PPTase inh, NPSR antagonist)
Cc1cccc(C)c1NC(=S)N(CCN(C)C)C(C)c1cccnc1 (stereo unspecified)	Sfp PPTase inh 79µM
Cc1c(C)n(CCC#N)c2ccccc12	JMJD2E inh inconclusive
CCN(CCn1cccn1)C(=O)CC1C(=O)NCCN1Cc1ccc(F)c(F)c1 (stereo unspecified)	none
Cc1ccc2nc(SCC(=O)NCc3cccs3)c(C#N)cc2c1	IMPase Li inh 13µM, NPSR antagonist 10µM
CCOC(=O)CSC1=NC(=O)/C(=C/c2ccc(OC)cc2)S1	Sfp PPTase inh 17.8µM
O=C(/C=C\c1ccc(-c2cccc([N+](=O)[O-])c2)o1)N1CCOCC1	JMJD2E inh 16µM, Sfp PPTase inh 20µM
Nc1nc(Cl)nc2ccc(Br)cc12	none
O=C(Nc1ccc(N2CCCC2)c(Cl)c1)c1ccc(Br)o1	Sfp PPTase inh 79µM
CN1C2CCCC1CC(NC(=O)c1nn(C)c3ccccc13)C2 (stereo unspecified)	none (no result: Epigenetic reg, JMJD2E inh, IMPase Li inh, Sfp PPTase inh, NPSR antagonist)
CCOCCCNc1nc2c(C)cccn2c(=O)c1/C=C1\SC(=S)N(CC(C)C)C1=O	none
COc1ccc(/C=C2\C(=O)ON=C2c2ccccc2)cc1	Sfp PPTase inh 39.8µM (no result: Epigenetic reg, JMJD2E inh, IMPase Li inh, NPSR antagonist)
CCN(CC)c1ccc(NC(=O)c2ccccc2Br)cc1S(=O)(=O)Nc1ccccc1OC	GCN5L2 inh inconclusive, Sfp PPTase inh 3.16µM
CCC1CCC2(CC1)NNC(=S)NN2	JMJD2E inh inconclusive, Sfp PPTase inh 56.2µM
CCN1C(=O)C2(C(C(=O)c3cc4ccccc4o3)=C(O)C(=O)N2CCCN2CCOCC2)c2ccccc21 (stereo unspecified)	NPSR antagonist 7.9µM (no result: IMPase Li inh)
Cc1cccc(CN2C(=O)c3ccccc3Sc3ccc(C(=O)NCCCN4CCOCC4)cc32)c1	none (no result: JMJD2E inh, IMPase Li inh, NPSR antagonist)
FC(F)(F)c1cccc(N2CCN(Cc3nnc(-c4ccc5c(c4)OCO5)o3)CC2)c1	none (no result: JMJD2E inh, IMPase Li inh, Sfp PPTase inh, NPSR antagonist)
CCCOC1(NC(=O)c2ccccc2)C(C)=CC(=O)C=C1C	Sfp PPTase inh 56.2µM
Cc1ccc(N/N=C2\CC(=O)c3ccccc32)cc1Cl	JMJD2E inh 22µM
C[C@H]1Cc2c(COc3ccccc3)nc3c(c2CO1)CN(C(=O)C1CCCCC1)CC3	none (no result: Epigenetic reg, GCN5L2 inh, NPSR antagonist)
CCOC(=O)C1=C(CN(C)Cc2ccccc2)NC(=O)NC1c1ccc(OC(C)C)cc1 (stereo unspecified)	none (no result: JMJD2E inh, IMPase Li inh, Sfp PPTase inh, NPSR antagonist)
CN1CCN(CCCNC(=O)c2ccc(/C=C3\Oc4ccccc4N(Cc4ccccc4F)C3=O)cc2)CC1	Sfp PPTase inh 56µM (no result: Epigenetic reg, JMJD2E inh, IMPase Li inh, NPSR antagonist)
CC(=O)/C=C(\C)Nc1ccc(-c2cnc(-c3ccccc3)o2)cc1	JMJD2E inh inconclusive, GCN5L2 inh 28µM, IMPase Li inh 8.9µM
S=C(NC1CCCCC1)NC1CCCCC1	none (no result: Epigenetic reg, JMJD2E inh, GCN5L2 inh, Sfp PPTase inh, NPSR antagonist)
O=C1ON=C(c2ccccc2)/C1=C/c1ccc(O)c(O)c1	Sfp PPTase inh 50.1µM (no result: Epigenetic reg, JMJD2E inh, IMPase Li inh, NPSR antagonist)
Cn1c2ccccc2c2c3c(c4c5ccccc5n(CCC#N)c4c21)CNC3=O	Epigenetic reg inconclusive, GCN5L2 inh inconclusive, IMPase Li inh 3.55µM (no result: JMJD2E inh, NPSR antagonist)
COCCNC(=O)c1ccc2c(=O)n(CCc3ccccc3)c(SCC(=O)CC(=O)OC)nc2c1	none (no result: JMJD2E inh, IMPase Li inh, Sfp PPTase inh, NPSR antagonist)
O=c1ccc2cc(O)c(O)cc2o1	JMJD2E inh inconclusive, Sfp PPTase inh 56µM!
O=C(NCCc1ccc(Cl)cc1)c1ccc2nc[nH]c2c1	none
